Tests used:
Experiment in all cases: log2 ratio of Biotin-Ahx-Ub-VS probe labelling (fragment/DMSO); higher = less target engagement (more negative = stronger competition), active = hit call of the paper (q ≤ 0.05, log2 ratio ≤ -1)
Settings in all cases: compound concentration: 200 uM; treatment time: 3 h
USP9X = USP9X (UniProt Q93008)
How it was run: (§1)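 HEK293T lysate, 495 µg per sample in Tris/CHAPS/IGEPAL buffer with protease inhibitors, was treated in triplicate with fragment at 200 µM or vehicle for 3 h and then with Biotin-Ahx-Ub-VS at 0.5 µM final for 1 h. Labelled DUBs were NeutrAvidin-enriched, digested with LysC and trypsin, and run by diaPASEF LC-MS/MS. Spectronaut label-free quantities were global-median-normalised, and values are average log2 fragment/vehicle ratios by unpaired t-test on proteins with ≥2 unique peptides.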

UniProt O00487 = molecular target: UniProt O00487
How it was run: as §1

UniProt O00507 = molecular target: UniProt O00507
How it was run: as §1

UniProt P51784 = molecular target: UniProt P51784
How it was run: as §1

UniProt Q5T2D3 = molecular target: T1, UniProt Q5T2D3
T1 sequence (whole entry): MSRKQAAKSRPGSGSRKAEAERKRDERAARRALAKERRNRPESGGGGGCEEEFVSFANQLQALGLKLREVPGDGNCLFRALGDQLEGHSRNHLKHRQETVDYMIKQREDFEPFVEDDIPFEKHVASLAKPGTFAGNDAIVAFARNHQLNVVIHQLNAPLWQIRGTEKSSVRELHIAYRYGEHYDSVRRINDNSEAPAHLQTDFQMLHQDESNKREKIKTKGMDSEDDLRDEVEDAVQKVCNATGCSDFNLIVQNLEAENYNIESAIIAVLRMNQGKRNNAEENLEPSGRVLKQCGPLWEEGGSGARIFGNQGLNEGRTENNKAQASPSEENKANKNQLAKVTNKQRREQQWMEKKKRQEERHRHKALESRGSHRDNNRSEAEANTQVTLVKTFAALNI
How it was run: as §1

UniProt Q8TE49 = molecular target: T2, UniProt Q8TE49
T2 sequence (whole entry): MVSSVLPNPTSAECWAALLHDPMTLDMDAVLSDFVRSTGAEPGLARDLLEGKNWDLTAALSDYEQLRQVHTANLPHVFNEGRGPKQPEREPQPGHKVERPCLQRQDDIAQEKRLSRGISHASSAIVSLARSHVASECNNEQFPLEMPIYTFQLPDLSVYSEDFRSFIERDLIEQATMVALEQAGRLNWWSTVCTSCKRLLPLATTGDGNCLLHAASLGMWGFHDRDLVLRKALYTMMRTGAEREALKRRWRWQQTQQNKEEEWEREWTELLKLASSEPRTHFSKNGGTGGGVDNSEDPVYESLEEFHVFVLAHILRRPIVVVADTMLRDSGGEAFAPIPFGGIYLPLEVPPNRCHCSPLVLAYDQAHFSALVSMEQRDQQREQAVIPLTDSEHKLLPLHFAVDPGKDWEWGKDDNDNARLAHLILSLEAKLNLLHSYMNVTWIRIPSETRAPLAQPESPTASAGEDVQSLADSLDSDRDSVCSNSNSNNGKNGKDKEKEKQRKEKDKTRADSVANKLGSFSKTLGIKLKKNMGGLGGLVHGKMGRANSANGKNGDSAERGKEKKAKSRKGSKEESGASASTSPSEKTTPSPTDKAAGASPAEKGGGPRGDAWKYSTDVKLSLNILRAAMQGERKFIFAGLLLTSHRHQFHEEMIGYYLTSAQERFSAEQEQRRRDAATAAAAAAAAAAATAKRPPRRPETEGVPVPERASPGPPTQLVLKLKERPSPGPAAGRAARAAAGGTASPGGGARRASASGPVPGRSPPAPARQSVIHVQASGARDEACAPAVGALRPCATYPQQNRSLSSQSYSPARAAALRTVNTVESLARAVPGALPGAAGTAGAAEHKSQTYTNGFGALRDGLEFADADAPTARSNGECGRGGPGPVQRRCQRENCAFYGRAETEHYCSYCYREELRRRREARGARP
How it was run: as §1

UniProt Q9P2H5 = molecular target: T3, UniProt Q9P2H5
T3 sequence (whole entry): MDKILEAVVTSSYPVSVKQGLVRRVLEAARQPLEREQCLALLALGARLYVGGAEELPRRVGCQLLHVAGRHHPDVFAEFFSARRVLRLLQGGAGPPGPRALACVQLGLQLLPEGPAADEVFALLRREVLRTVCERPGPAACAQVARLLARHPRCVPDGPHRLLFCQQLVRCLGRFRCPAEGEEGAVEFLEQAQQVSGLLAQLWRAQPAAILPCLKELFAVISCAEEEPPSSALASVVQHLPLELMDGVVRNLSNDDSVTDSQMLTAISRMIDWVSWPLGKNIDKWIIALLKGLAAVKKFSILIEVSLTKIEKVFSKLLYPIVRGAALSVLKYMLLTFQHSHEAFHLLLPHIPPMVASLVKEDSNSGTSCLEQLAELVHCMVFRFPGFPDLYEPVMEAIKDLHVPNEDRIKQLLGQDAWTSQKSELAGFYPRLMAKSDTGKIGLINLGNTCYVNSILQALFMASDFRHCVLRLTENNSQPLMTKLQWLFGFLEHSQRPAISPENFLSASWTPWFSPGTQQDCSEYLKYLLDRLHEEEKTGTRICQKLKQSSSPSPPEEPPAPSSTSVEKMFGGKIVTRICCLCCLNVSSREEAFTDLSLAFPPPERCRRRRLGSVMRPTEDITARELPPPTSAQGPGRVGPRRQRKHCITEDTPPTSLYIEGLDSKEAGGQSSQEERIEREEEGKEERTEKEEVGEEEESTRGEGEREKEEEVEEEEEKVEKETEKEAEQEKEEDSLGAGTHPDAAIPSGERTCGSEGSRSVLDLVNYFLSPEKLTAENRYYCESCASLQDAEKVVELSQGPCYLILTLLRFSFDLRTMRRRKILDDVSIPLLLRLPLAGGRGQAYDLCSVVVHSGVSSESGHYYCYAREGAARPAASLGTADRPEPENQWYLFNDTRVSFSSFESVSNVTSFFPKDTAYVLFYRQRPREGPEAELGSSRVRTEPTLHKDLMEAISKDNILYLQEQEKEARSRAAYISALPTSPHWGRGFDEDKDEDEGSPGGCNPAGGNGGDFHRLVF
How it was run: as §1

UniProt Q9UGI0 = molecular target: T4, UniProt Q9UGI0
T4 sequence (whole entry): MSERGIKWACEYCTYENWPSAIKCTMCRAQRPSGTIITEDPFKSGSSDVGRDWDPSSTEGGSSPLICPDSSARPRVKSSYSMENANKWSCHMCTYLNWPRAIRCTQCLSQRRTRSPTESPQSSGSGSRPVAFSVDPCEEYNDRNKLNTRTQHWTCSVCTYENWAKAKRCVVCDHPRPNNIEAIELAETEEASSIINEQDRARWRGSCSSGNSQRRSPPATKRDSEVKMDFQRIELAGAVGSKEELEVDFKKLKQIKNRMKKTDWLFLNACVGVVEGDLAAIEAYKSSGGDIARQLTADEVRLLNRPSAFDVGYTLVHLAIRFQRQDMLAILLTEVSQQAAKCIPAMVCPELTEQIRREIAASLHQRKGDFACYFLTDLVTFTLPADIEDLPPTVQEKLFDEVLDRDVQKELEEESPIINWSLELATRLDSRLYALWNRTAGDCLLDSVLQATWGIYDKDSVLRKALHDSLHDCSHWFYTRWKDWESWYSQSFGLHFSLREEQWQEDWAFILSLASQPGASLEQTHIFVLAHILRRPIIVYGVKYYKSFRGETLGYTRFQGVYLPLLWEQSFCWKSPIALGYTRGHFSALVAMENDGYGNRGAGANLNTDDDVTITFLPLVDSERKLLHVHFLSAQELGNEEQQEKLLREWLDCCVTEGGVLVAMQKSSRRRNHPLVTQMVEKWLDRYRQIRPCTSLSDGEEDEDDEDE
How it was run: as §1

YOD1 = molecular target: T5, YOD1 (UniProt Q5VVQ6)
T5 sequence (whole entry): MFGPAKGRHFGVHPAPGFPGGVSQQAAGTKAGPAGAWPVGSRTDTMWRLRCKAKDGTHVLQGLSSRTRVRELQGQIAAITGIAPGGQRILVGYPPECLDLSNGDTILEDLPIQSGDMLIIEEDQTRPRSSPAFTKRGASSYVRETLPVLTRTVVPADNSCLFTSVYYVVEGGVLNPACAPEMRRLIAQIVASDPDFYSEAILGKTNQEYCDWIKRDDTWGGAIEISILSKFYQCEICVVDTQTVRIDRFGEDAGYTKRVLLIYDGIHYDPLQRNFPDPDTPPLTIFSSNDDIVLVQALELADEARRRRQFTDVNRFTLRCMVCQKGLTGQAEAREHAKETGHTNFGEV
How it was run: as §1

Measured: log2 ratio of Biotin-Ahx-Ub-VS probe labelling

Sequence of UniProt P51784 (P51784 whole entry): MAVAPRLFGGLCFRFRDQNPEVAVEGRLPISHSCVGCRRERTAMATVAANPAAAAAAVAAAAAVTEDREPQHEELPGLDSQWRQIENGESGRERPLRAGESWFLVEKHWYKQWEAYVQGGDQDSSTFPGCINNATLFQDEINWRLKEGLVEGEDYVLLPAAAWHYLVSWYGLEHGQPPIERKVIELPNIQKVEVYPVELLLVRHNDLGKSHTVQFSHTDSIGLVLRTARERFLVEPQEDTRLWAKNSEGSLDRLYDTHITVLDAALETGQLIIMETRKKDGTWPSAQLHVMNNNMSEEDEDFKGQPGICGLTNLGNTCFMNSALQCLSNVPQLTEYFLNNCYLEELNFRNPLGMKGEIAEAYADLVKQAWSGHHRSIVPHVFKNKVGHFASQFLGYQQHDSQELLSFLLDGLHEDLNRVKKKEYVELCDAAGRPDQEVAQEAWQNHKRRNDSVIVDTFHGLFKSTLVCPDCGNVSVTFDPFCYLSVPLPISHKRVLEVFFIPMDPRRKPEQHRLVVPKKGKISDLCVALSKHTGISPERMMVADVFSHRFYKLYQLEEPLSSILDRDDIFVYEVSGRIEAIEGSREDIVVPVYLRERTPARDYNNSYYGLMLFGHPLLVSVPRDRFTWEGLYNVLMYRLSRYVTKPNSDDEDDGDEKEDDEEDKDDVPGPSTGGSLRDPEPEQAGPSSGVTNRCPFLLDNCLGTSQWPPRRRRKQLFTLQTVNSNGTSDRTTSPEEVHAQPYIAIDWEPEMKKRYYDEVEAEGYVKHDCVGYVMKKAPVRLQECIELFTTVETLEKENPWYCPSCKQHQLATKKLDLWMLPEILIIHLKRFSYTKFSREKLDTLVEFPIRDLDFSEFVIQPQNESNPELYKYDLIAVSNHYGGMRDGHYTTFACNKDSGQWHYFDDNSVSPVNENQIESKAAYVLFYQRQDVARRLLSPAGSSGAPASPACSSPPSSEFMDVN
Sequence of USP9X (Q93008 whole entry, the tested form may be a part): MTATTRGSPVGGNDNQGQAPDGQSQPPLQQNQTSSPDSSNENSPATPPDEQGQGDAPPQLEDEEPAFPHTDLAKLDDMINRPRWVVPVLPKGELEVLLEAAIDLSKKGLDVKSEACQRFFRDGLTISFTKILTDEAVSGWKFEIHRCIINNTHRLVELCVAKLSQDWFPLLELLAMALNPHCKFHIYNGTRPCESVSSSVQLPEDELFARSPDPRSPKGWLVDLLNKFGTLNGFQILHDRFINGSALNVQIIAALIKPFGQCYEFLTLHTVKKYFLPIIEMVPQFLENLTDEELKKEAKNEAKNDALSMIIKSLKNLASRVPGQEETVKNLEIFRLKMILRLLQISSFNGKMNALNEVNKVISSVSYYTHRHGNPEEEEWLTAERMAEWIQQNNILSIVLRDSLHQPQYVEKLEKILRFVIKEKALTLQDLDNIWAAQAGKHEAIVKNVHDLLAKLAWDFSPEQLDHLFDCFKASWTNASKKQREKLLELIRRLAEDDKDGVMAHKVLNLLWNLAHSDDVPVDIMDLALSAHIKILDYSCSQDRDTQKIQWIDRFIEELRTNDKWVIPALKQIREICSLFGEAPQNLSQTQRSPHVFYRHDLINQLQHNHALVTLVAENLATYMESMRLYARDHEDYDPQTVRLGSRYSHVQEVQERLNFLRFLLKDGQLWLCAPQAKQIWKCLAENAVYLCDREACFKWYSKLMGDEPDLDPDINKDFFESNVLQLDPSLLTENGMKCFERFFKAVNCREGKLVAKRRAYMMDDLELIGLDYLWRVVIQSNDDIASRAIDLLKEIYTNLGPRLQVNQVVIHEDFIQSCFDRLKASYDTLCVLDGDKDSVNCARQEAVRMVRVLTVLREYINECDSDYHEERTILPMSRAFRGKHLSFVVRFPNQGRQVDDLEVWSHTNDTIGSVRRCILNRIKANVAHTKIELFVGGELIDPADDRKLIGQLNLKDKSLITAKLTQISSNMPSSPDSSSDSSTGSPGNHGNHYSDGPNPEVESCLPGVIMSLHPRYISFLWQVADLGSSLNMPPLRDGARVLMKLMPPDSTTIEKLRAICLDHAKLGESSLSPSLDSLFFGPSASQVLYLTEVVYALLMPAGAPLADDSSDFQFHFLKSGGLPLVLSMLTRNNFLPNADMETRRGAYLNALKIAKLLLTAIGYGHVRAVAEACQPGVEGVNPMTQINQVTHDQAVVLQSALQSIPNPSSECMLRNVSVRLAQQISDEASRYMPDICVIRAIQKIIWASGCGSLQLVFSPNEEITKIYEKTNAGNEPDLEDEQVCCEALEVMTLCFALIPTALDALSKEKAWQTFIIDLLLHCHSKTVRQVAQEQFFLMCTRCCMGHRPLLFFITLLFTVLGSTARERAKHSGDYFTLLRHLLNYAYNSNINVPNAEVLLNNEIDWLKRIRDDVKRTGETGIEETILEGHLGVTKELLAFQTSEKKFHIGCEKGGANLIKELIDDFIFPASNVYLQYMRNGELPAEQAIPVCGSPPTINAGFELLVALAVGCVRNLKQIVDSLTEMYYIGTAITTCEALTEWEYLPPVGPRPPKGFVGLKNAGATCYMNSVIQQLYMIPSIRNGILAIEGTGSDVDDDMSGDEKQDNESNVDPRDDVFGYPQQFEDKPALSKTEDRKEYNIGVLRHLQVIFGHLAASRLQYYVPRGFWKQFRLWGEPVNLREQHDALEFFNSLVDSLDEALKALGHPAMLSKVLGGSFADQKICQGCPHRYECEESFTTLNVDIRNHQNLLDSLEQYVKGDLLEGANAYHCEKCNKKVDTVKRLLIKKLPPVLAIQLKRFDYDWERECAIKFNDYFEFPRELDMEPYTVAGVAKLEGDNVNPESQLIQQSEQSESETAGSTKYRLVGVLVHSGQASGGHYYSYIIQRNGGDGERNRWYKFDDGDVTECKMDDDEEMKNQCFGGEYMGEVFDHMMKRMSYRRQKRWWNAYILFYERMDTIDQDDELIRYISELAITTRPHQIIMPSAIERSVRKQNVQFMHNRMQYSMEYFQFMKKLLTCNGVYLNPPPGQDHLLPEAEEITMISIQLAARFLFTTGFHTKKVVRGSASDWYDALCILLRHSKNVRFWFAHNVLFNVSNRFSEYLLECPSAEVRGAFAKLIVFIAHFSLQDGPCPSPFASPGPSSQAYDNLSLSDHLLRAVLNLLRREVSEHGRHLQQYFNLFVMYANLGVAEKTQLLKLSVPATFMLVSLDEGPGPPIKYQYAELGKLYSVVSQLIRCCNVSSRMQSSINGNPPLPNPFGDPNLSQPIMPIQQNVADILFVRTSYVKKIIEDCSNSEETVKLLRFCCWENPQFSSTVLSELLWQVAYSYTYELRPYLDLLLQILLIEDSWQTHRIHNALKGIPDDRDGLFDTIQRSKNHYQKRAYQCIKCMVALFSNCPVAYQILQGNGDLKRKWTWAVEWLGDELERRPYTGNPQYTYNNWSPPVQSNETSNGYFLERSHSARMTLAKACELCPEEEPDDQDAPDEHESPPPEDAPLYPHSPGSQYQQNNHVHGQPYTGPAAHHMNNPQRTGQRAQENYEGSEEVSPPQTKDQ
Sequence of UniProt O00487 (O00487 whole entry): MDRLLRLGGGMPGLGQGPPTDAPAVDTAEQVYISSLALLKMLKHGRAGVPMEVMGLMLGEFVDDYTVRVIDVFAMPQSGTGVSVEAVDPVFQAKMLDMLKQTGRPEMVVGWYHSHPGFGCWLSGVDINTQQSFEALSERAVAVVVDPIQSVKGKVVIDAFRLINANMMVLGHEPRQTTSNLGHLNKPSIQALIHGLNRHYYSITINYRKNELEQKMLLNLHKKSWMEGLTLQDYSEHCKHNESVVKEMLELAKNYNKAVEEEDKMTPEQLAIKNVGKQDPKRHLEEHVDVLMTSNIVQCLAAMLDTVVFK

CNC(=O)C1CCN(C(=O)CCl)CC1
inactive: USP9X -0.107 | UniProt O00487 0.144 | UniProt O00507 -0.581 | UniProt P51784 0.091 | UniProt Q5T2D3 0.0899 | UniProt Q8TE49 -0.129 | UniProt Q9P2H5 0.179 | UniProt Q9UGI0 0.0343 | YOD1 -0.239

Reference: the supplement of paper PMC11732987, “Enantioselective OTUD7B fragment discovery through chemoproteomics screening and high-throughput optimisation” (Communications Chemistry, 2025)
